The results in this text go back to the OligoGym collection.
Note: reference of the scale not given here.

One assay deals with FAM55C. Nature of the assay: pooled miR-30 sensor sort-seq; sequence = guide strand. The conditions noted are these: shRNA.
Consider TTTATCTTCCTGTAAGCGCTGA, for which the sensor-assay potency score (higher = more potent) stood at 0.412. TTTGGTTTGAAGCAGAACCAGG: the sensor-assay potency score (higher = more potent) was -1.09. Still for that read-out and setting: the figure for TTTCTTTGTAAGCACTCTGTAA is -0.921; for TTAAACTCCACTAAATCTGGAA it is -0.0245; for TTGAGATAGTTCTAGACTGTTA it is -0.125. Same read-out and setting: the figure for AAACACTCTACTACCAACCAAA is -0.932; for TTCAAGATGACAAAGTAGCTGG it is 0.358; for TTAGTTTCTTTTATTCTCCTGG it is 0.337.

On to TTACACAAAAGTCAATTCCTAA, for which the sensor-assay potency score (higher = more potent) was -0.448. Same read-out and setting: the figure for TAGTTTCAGAAATTCTTCCTGA is 0.381; for TAAGCTACAAACACTCTACTAC it is 0.449; for TATAATATCGTAGCATTCTTTA it is -1.01.

The target in another assay is FAM57A. Described as above. The conditions noted are these: shRNA.
The sequence TAGGACCAGTACATGAAGGGGA yielded a sensor-assay potency score (higher = more potent) of 0.407.

Consider TTCGACTTAGGAAGTTTCGAAG, for which the sensor-assay potency score (higher = more potent) was -0.637. As for TTGCAGTAGAATGGGATGCTGA, the sensor-assay potency score (higher = more potent) is -0.668.

ATCACGTCGTCGCAGGAGCGAA yielded a sensor-assay potency score (higher = more potent) of -1.8. The same measure, in the same setting: the figure for TTGGAGCAGGCTTAGTCCCTGC is -0.863. The same measure, in the same setting: next, TTTCGACTTAGGAAGTTTCGAA: -0.112; TAGGAAGTTTCGAAGAGTGAGG: -0.893; TTGGGGAGTGTCAAAGAGCCGG: -1.25. On to TGATGTGTGATCATGAGGCGGT, for which the sensor-assay potency score (higher = more potent) came out at 0.245. In turn, TGCACCGAGGAAACCAGCCTGG yielded a sensor-assay potency score (higher = more potent) of -1.21. ATCATCACGCAGTCGGTGCGGC displayed a sensor-assay potency score (higher = more potent) of -0.575. Still for that read-out and setting: next, TTTAGCTGAATCAGAACCCTGC: 0.947.

In a further assay the target is FAM58A. The description is as above. The conditions noted are these: shRNA.
As to TTGATGATGTCACGAGTCCGCA, the sensor-assay potency score (higher = more potent) was -0.773. On the same count and under the same terms, the figure for TAGGGATTCAGTCTCATCGATT is -1.22; for TAGTGGAGCAGGTACTTGTGTG it is -1.12.

Sequence TTGGTCTCGCAAAAGAACTTAT showed a sensor-assay potency score (higher = more potent) of -0.839. Same read-out and setting: next, TCTCGCAAAAGAACTTATGGTA: -0.0793; TTGTAGTCAAAGTCCTCTCAAA: -0.91; TATGGTAAATGGTGCAAGCAGT: -0.754. TTGGGTTAAAGTACCTGTTGGA displayed a sensor-assay potency score (higher = more potent) of 0.579. ATCGATTTCATGACTTTCCTTT returned a sensor-assay potency score (higher = more potent) of 0.417. In turn, TTGGACACATTGATGATGTCAC showed a sensor-assay potency score (higher = more potent) of -0.0439. On the same count and under the same terms, next, TTGAAGACATGGCAATCAGGTA: -0.548; ATTGATGATGTCACGAGTCCGC: -0.413.
